# The full list was thinned out, with hits kept by preference.
# Pf Dd2 inh: qHTS Primary assay for Inhibitors of Plasmodium falciparum Dd2 growth in vitro | P. falciparum Dd2 growth, SYBR Green, 72 h | Potency, µM (series often up to 28.9 µM), for inactives: at the top dose activity, negative = inhibition, most hits filed as inhibitors | 120,000 compounds, 4.3% hits | AID 1347417, 2020; active = well fitted inhibition curve with a large enough effect;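 also: plate controls were DMSO vehicle for no effect and reference drug for full effect; nearly all actives have a fitted effect of over 65% in size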
#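 Infected erythrocytes (Dd2, 0.3% parasitemia, 2.5% hematocrit final) are added to compound in RPMI-1640/Albumax II medium, grown 72 h at 37C in low oxygen, then lysed with saponin/Triton-X containing SYBR Green and read by fluorescence.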
# * marks the source's active call; other numbers are inactive results; i = inactive; [ ] = dose if it differs, or a comment. Potency is read from the fitted curve at half-maximal effect.
SMILES,Pf Dd2 inh
CC(=O)N[C@H]1CCN(C(=O)C[C@@H]2[C@H](O)CC[C@@H]3[C@]4(C)CO[C@@H](CNC(=O)c5cc(C)on5)O[C@@H]4CC[C@]32C)C1,-5%
O=C(NCC1CN(C(=O)Cc2cccc(Cl)c2)CC12CN(c1ccccc1)C2)C1CC1 (stereo not drawn),8.9µM*
CN(C)c1ccc(CN2CCC3(CC2)NC(=O)c2ccccc2O3)cc1,i
Cc1ccc(C)c(CN2C(=O)c3ccccc3Sc3ccc(C(=O)NCc4ccc5c(c4)OCO5)cc32)c1,8.9µM*
COCCN1C(=O)CS(=O)(=O)C12CCN(C(=O)c1ccc(OC)cc1OC)CC2,-6%
COCCOC1CCN(C(=O)c2n[nH]c3ccccc23)CC1,15%
CCN1CCCCC12Cc1ccccc1CN(C(=O)Cc1ccc(OC)cc1)C2 (stereo not drawn),11µM*
O=C1OCC2(CCN([S+](=O)([O-])c3ccc(C(F)(F)F)cc3)C2)N1Cc1ccccn1 (stereo not drawn),-6%
O=C(O)CCC(=O)N1Cc2ccccc2CC2(CCCCN2Cc2ccncc2)C1 (stereo not drawn),13%
N#Cc1ccc([S+](=O)([O-])N2CCC3(CC2)OCCN(CC2CC2)C3=O)cc1,i
OC1(c2cccnc2)CCN(Cc2ccc(-n3ccnc3)cc2)CC1,14%
Cc1cc(C)c2nc(N(Cc3cccnc3)C(=O)c3cccs3)sc2c1,10µM*
O=C(OCc1ccccc1)N1CCCN(c2cc(C3CC(O)C3)ncn2)CC1 (stereo not drawn),-13%
O=C(NCc1nnc2n1C(C(=O)NCc1ccc3c(c1)OCO3)CC2)C1CC1 (stereo not drawn),16%
CC(=O)N[C@@H]1CNC[C@H]1CO,37%
CC(C)N1C(=O)[C@@H]2[C@@H](CCN2C(=O)CSCC(=O)O)N(Cc2cccc(F)c2)C1=O,-5%[44.1 µM]
COCCN1C(=O)[C@H]2CN(C(=O)c3ccncc3)C[C@H]2C1=O,-5%
CN1C(=O)[C@@H]2C[C@@H](CN2Cc2ccc3ccccc3n2)Oc2ccccc21,i
CC(C)c1ccc(CC(=O)N2CCCc3ncc(C(=O)Nc4ccc5[nH]ccc5c4)cc32)cc1,-12%
COc1ccc(C(=O)N2C[C@@H]3C[C@H](C2)c2ccc(NS(=O)(=O)c4ccc(NC(C)=O)cc4)c(=O)n2C3)cc1,-16%
CN1CCN(c2cc(N3CCCC(CO)(CC4CC4)C3)nc(N)n2)CC1 (stereo not drawn),-3%
COc1ccc(OC)c(NC(=O)c2ccc3c(Cl)c4c(nc3c2)CCCC4)c1,-5%
Cc1cccc(CN2CCCCCNC(=O)[C@@H]3CCC[C@@H]32)c1,-27%
COc1ccc(CCC(=O)Nc2ccc(-c3nnc4n3CCCC4)cc2)cc1,-6%
O=c1c2c(CO)c(-c3ccccc3)nn2ccn1Cc1ccccc1F,-10%
SMILES,Pf Dd2 inh
CCCc1noc(-c2ccn3c(CNC(=O)c4ccccc4F)nnc3c2)n1,i
COc1ccc(-c2nc(C(C)C)nc3c2CCN(C(=O)Nc2ccc(Cl)cc2)CC3)cc1,i
Cc1noc(C)c1Cc1ccc(C(=O)N2[C@H]3CC[C@@H]2c2cnc(-c4ccccc4)nc2C3)o1,0.63µM*
COCC1(c2n[nH]c(C3CCOCC3)n2)CCC1,-6%
Cc1ccc(-c2nccn3cc(C(=O)N4CCN(C5CCN(C)CC5)CC4)nc23)cc1,6%
Cc1cc(C)n(Cc2ccc(-c3nc(C)no3)cc2)n1,4%
O=C(Nc1ccc2c(c1)N(C1CCCC1)C(=O)c1ccccc1S2)c1ccccc1,3%
Cc1ccsc1C(=O)N1CCN(c2cc(-c3ccc(Cl)cc3)[nH]n2)CC1,0%
Cc1ccc(Nc2c(-c3ccccc3O)nc3cc(C)ccn23)cc1,5.6µM*
COc1ccccc1OCCNC(=O)C1Cn2cccc2C(=O)N1Cc1cccnc1 (stereo not drawn),5.6µM*
O=C(NCc1cccc(Br)c1)C1CCN(c2cnc3nccnc3c2)CC1,i
Cc1cccc(C)c1-c1nnc2ccc(C(=O)NC3CC3)cn12,23%
COc1ccc(-c2ccccc2NC(=O)C2CCCN(Cc3ccccc3O)C2)cc1 (stereo not drawn),2.8µM*
CCn1ncc(N2CCC(NC(=O)Cc3ccc(F)cc3)CC2)cc1=O,i
CN(C)c1ccc(CN2CCC3(C2)NC(=O)c2ccccc2O3)cc1 (stereo not drawn),i
Cc1cc(C(=O)N2CCCn3ccnc3C2c2cnn(C)c2)c(C)o1 (stereo not drawn),-19%
O=C(NCc1nnc2cc(-c3nc(C4CC4)no3)ccn12)C1CCCCC1,i

# Screening data (PubChem BioAssay)
